Data reported in the supplement of paper PMC11150407.
The whole screen tested about 3,000 compounds, of which about 45 (2%) showed an effect of 50% or more. For the sample, strong results were picked, then their nearest neighbours and some compounds at random.

test system: MOLM1 and UCSD/AML1 (averaged); test: cell viability relative to DMSO control (POC); higher = less growth inhibition; details: 1 µM; 72 h
Method: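 Primary viability screen in the 3q26 EVI1-high AML cell lines MOLM1 and UCSD/AML1, compounds at 1 uM for 72 h. ATP CellTiter-Glo read-out given as percent viable over DMSO control (POC), averaged over duplicates. This mapping covers the TimTec NDL-3000 natural derivative library, whose compounds are identified by TimTec catalogue codes (ST...).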

Structure (SMILES) | cell viability [%]
Cn1c(SCc2ccc(Cl)cc2)nc2c(=O)[nH]cnc21 | 90
Cc1ccccc1C(=O)OCC1CCCN2CCCCC12.O.O.O.O.O.O.O=[N+]([O-])O.O=[N+]([O-])O.[Co] (centres undefined) | 104
CCOC(=O)C1=C(C)N(C)C(=O)NC1c1cc(Br)c(O)c(OC)c1 (centres undefined) | 116
COc1ccc(OCc2cc(C=O)ccc2OC)cc1 | 107
COC(=O)C1=C(C)NC(SC)=C(C#N)C1c1cc(OC)c(OC)c(OC)c1 (centres undefined) | 18.3
COc1ccc(/C=C/C(=O)O)cc1COc1ccccc1 | 101
CCC(O)/N=C/c1c(O)c(O)c(C(C)C)c2cc(C)c(-c3c(C)cc4c(C(C)C)c(O)c(O)c(/C=N/C(O)CC)c4c3O)c(O)c12 (centres undefined) | 88.9
O=C(CCNc1n[nH]c(=O)[nH]c1=O)N/N=C/c1cccnc1 | 93
COc1cc(C2C(C#N)=C(N)Oc3n[nH]c(-c4ccccc4)c32)cc(OC)c1OC (centres undefined) | 100
O=C(Cn1c(=O)cc(C(=O)N2CCCCC2)c2ccccc21)Nc1ccc(F)cc1 | 89.9
Cc1ccc2occc(=O)c2c1 | 100
O=[N+]([O-])C1=Cc2ccccc2OC1c1ccc2c(c1)OCO2 (centres undefined) | 2.67
Cc1ccc(C)c(NC(=O)CN2CCN(Cc3cc(=O)oc4cc(C)ccc34)CC2)c1 | 98.3
CN(C)S(=O)(=O)Nc1ccc(S(=O)(=O)N2CCc3ccccc3C2)cc1 | 98.2
NC(=O)CC1CCCCN1 (centres undefined) | 126
COc1cc(/C=C/C(=O)c2ccc(C(=O)/C=C/c3cc(OC)c(OC)c(OC)c3)cc2)cc(OC)c1OC | 106
COc1cc(C(=O)Oc2ccccc2)cc(OC)c1OC | 108
Cc1[nH]c2ccc(Br)cc2c1CCNC(=O)c1cccs1 | 100
COC(=O)C1=C(C)NC2=C(C(=O)CCC2)C1c1cc(OC)c(OC)c(OC)c1 (centres undefined) | 94.9
CCOc1ccc(-c2nc(CSc3nc4c(=O)[nH]cnc4n3C)c(C)o2)cc1OC | 118
Cc1cc(=O)[nH]c(SCC(=O)Nc2cccc(C)c2C)n1 | 114
COc1cc(OC)cc(C(=O)Nc2ccccc2C(=O)Nc2ccccc2Cl)c1 | 95.1
COc1cc(C(=O)N2CCN(C(=O)c3cccc(Cl)c3)CC2)cc(OC)c1OC | 102
Cc1cc(C)c(NC(=O)Cn2c(=O)cc(C(=O)N3CCc4ccccc4C3)c3ccccc32)c(C)c1 | 100
Cc1ccc2oc(C(Cl)(Cl)Cl)cc(=O)c2c1 | 26.6
Cc1ccc(N2C3=C(C(=O)CC(C)(C)C3)C(c3ccc(O)cc3)C3=C2CC(C)(C)CC3=O)cc1 | 89.8
COc1ccc(-c2cc(=O)c3cc(O)ccc3o2)cc1 | 71.1

Structure (SMILES) | cell viability [%]
COc1ccc(OC)c2c(C)cc(SCC(=O)c3ccc4c(c3)OCCO4)nc12 | 101
COc1cc(OC)c(C(=O)/C=C/c2ccc(O)cc2)c(OC)c1 | 100
O=c1cc(C(Cl)(Cl)Cl)oc2ccccc12 | 4.98
COc1cc(C(=O)/C=C2\C(=O)Nc3ccccc32)cc(OC)c1OC | 21.6
CCN(CC)c1ccc2[nH]c3c(C(N)=O)cc(=O)c(=O)c=3oc2c1 | 3.99
O=c1cc(C(Cl)(Cl)Cl)oc2ccc(Cl)cc12 | 7.16
COc1ccc(C(=O)c2sc(Nc3cccc(F)c3)nc2N)cc1OC | 96.9
COc1cc(C(=O)Nc2ccc3ncn(C)c3c2)cc(OC)c1OC | 93.9
COc1cc(C(=O)N2c3ccccc3C(C)=CC2(C)C)cc(OC)c1OC | 29.3
CCOC(=O)c1ccc2nc3c(=O)[nH]c(=O)nc-3n(CCc3ccc(OC)c(OC)c3)c2c1 | 99.7
COc1cc(C(=O)N2c3ccccc3CC2C)cc(OC)c1OC (centres undefined) | 91.9
COCCOC(=O)c1c(C)n(CCOC23CC4CC(CC(C4)C2)C3)c2c1cc(O)c1ccccc12 | 81.2
CC(C)c1ccc(/C=C/C(=O)N2CCC3(O)CCCCC3C2c2ccc(F)cc2)cc1 (centres undefined) | 77.9
O=C(OCC1CCCN2CCCCC12)c1ccccc1O (centres undefined) | 96.9
COC(=O)c1ccc(NC(=O)c2cc(OC)c(OC)c(OC)c2)cc1 | 23.1
CCc1cccc(C)c1NC(=O)CN1CCN(Cc2cc(=O)oc3cc(C)ccc23)CC1 | 95.4
COc1ccc(C2c3[nH]c4ccccc4c3CCN2C(=O)/C=C/c2ccc(OC)c(OC)c2)cc1 (centres undefined) | 81.9
Cc1cc(C)c(NC(=O)Cn2c(=O)cc(C(=O)N3CCCCC3)c3ccccc32)c(C)c1 | 99.4
CCOC(=O)[C@H]1CCC(=O)N1 | 17.6
CCCCCC1CCC(=O)N1CCN=Cc1c(O)c(O)c(C(C)C)c2cc(C)c(-c3c(C)cc4c(C(C)C)c(O)c(O)c(C=NCCN5C(=O)CCC5CCCCC)c4c3O)c(O)c12 (centres undefined) | 86.9
Cc1ccc(OCCSc2ncnc3nc[nH]c23)cc1 | 92.7
COc1ccc(/C=C2\CCc3ccccc3C2=O)cc1 | 94
COC(=O)C1=C(C)NC2=C(C(=O)CC(c3ccc(OC)c(OC)c3)C2)C1c1cc(OC)c(OC)c(OC)c1 (centres undefined) | 101
O=C(N/N=C/c1cc(N=Nc2cccc3ccccc23)ccc1O)c1ccc2c(c1)OCO2 | 64.5
Cc1ccc(-c2cc(=O)c3ccccc3o2)cc1 | 92.3
O=C(/C=C/c1cccc(NC(=O)c2ccc(Br)cc2)c1)c1cccc(NC(=O)c2ccc(Br)cc2)c1 | 1.83
O=C(CSc1nc2ccccc2c(=O)[nH]1)NCc1ccccc1Cl | 107
